Laboratory results as given in paper PMC7862700, “An all-to-all approach to the identification of sequence-specific readers for epigenetic DNA modifications on cytosine”.

Tests used:
Assay in all cases: DAPPL (digital affinity profiling via proximity ligation, sequencing); 10 mM Tris-HCl pH 7.5, 50 mM NaCl, 1 mM DTT, 4% glycerol, room temperature, 30 min; GST-TFs on glutathione beads, 16-mer random dsDNA library, 0.1% formaldehyde crosslink after washing; high values mean tight binding
Conditions in all cases: protein: recombinant; tags: N-terminal GST; dsDNA, one strand shown
FLI1 = molecular target: T1, FLI1 (Homo sapiens, UniProt Q01543 1-452)
T1 sequence: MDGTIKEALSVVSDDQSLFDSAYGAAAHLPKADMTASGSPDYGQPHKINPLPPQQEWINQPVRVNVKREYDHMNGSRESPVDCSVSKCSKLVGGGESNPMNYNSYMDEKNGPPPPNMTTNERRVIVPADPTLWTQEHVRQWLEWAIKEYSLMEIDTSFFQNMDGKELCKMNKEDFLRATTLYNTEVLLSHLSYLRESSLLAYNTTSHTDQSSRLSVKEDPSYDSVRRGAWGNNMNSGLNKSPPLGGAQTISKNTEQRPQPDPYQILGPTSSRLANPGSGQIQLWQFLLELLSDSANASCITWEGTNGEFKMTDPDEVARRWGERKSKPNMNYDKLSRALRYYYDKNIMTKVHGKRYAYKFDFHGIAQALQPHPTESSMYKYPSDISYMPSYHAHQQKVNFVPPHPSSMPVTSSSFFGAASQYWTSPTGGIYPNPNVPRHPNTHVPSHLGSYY
Outline: (§1)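 Pools were built from human transcription factors expressed in yeast as GST fusions, captured on glutathione beads and DNA-barcoded, along with a tag-only sample. Incubation with 200 nmole of a 16-mer random double-stranded DNA library lasted 30 min at room temperature in Tris/NaCl/DTT/glycerol buffer, and was followed by washing, 0.1% formaldehyde crosslinking, proximity ligation, PCR amplification and Illumina NextSeq500 sequencing. Binding signal is the quotient of each hexamer's read frequency for a factor and its frequency for the tag-only sample.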

ELK1 = molecular target: T2, ELK1 (Homo sapiens, UniProt P19419 1-428)
T2 sequence: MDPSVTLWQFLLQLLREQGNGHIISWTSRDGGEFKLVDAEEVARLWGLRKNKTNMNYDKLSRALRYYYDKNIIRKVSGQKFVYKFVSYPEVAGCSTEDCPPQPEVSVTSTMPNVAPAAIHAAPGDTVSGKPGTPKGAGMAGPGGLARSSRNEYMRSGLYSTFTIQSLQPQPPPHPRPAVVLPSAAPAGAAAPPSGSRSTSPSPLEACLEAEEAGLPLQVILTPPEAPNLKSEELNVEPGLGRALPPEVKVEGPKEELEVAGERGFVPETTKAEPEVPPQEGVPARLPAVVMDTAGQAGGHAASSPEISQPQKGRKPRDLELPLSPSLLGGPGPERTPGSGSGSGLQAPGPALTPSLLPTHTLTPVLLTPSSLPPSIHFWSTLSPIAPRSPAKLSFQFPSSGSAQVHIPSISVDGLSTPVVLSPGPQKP
Outline: as §1

GABPA = molecular target: T3, GABPA (Homo sapiens, UniProt Q06546 1-454)
T3 sequence: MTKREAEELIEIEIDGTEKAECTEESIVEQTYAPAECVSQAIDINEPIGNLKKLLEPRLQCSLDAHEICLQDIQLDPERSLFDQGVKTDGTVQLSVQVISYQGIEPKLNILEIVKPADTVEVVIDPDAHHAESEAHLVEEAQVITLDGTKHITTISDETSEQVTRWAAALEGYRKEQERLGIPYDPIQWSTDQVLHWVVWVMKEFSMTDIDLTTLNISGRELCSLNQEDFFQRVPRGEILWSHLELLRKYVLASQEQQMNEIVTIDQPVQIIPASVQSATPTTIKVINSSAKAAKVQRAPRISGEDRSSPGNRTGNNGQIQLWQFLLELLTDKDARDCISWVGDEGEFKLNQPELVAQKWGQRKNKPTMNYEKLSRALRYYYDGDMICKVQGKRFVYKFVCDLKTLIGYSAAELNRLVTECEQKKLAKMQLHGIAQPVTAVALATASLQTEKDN
Outline: as §1

ERG = molecular target: T4, ERG (Homo sapiens, UniProt P11308 1-479)
T4 sequence: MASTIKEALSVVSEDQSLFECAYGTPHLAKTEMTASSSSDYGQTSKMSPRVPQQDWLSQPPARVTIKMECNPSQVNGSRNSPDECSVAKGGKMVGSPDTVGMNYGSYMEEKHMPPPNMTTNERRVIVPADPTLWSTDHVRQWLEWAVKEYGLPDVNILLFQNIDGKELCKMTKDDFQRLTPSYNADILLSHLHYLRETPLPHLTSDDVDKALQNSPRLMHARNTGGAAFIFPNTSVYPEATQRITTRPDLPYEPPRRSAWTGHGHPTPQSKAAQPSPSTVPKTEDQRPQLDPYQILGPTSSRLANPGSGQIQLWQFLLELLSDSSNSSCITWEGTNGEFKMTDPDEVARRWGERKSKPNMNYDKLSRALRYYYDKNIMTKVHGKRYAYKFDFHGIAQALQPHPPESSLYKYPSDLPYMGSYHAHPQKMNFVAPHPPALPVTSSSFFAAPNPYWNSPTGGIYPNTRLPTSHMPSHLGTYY
Outline: as §1

ELF1 = ELF1 (Homo sapiens, UniProt P32519 1-619)
Outline: as §1

EHF = molecular target: T5, EHF (Homo sapiens, UniProt Q9NZC4 1-300)
T5 sequence: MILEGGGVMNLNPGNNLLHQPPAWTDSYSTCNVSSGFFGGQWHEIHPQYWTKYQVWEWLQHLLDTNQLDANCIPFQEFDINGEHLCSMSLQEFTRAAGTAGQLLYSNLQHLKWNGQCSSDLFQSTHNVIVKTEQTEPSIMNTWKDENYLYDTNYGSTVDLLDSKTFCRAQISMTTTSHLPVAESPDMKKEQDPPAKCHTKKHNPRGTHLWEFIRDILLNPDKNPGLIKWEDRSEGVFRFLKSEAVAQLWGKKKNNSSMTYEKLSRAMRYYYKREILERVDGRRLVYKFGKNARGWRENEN
Outline: as §1

SPI1 = SPI1 (Homo sapiens, UniProt P17947 1-270)
Outline: as §1

SPIB = SPIB (Homo sapiens, UniProt Q01892 1-262)
Outline: as §1

Sequence of SPIB (Q01892 whole entry): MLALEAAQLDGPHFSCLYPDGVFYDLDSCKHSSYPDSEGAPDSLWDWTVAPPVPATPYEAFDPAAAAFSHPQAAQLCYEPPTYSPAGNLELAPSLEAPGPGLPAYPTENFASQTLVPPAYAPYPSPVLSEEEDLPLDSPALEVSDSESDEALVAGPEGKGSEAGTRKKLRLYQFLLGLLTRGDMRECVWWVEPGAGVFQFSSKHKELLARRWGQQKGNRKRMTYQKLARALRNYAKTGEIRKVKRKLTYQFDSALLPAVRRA
Sequence of ELF1 (P32519 whole entry): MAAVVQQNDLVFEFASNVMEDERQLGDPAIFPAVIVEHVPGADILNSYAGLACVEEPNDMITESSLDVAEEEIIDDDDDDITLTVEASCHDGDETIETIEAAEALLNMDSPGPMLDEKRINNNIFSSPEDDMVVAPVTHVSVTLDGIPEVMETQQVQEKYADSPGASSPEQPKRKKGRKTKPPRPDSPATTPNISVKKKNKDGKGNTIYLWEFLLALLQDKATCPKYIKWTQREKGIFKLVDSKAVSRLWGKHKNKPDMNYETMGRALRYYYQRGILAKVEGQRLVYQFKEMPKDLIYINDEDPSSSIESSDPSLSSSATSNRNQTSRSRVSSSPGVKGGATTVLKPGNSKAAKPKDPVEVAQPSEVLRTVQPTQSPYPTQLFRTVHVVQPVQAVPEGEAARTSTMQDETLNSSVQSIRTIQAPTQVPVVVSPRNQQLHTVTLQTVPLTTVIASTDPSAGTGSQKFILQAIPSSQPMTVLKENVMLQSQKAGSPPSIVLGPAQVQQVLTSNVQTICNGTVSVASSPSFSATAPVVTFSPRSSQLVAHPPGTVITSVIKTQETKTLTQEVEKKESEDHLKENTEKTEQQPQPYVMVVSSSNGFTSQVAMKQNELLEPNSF

ATAGCT was tested, and the binding signal (FLI1) was 1.13 fold enrichment (6-mer frequency, TF over GST control), the binding signal (ELK1) was 1.08 fold enrichment (6-mer frequency, TF over GST control) and the binding signal (GABPA) was 1.2 fold enrichment (6-mer frequency, TF over GST control). For the same sequence, the binding signal (ERG) was 1.07 fold enrichment (6-mer frequency, TF over GST control), the binding signal (ELF1) was 1.19 fold enrichment (6-mer frequency, TF over GST control) and the binding signal (EHF) was 1.25 fold enrichment (6-mer frequency, TF over GST control). The binding signal (SPI1) was 1.17 fold enrichment (6-mer frequency, TF over GST control) and the binding signal (SPIB) was 1.09 fold enrichment (6-mer frequency, TF over GST control).
For CTGGAC, the binding signal (FLI1) was 1.16 fold enrichment (6-mer frequency, TF over GST control), the binding signal (ELK1) was 1.07 fold enrichment (6-mer frequency, TF over GST control) and the binding signal (GABPA) was 1.17 fold enrichment (6-mer frequency, TF over GST control). For the same sequence, the binding signal (ERG) was 1.13 fold enrichment (6-mer frequency, TF over GST control), the binding signal (ELF1) was 1.12 fold enrichment (6-mer frequency, TF over GST control) and the binding signal (EHF) was 1.13 fold enrichment (6-mer frequency, TF over GST control). The binding signal (SPI1) was 1.08 fold enrichment (6-mer frequency, TF over GST control) and the binding signal (SPIB) was 1.05 fold enrichment (6-mer frequency, TF over GST control).
For TAGATT, the binding signal (FLI1) was 1.17 fold enrichment (6-mer frequency, TF over GST control), the binding signal (ELK1) was 1.2 fold enrichment (6-mer frequency, TF over GST control) and the binding signal (GABPA) was 1.18 fold enrichment (6-mer frequency, TF over GST control). The binding signal (ERG) was 1.2 fold enrichment (6-mer frequency, TF over GST control), the binding signal (ELF1) was 1.17 fold enrichment (6-mer frequency, TF over GST control) and the binding signal (EHF) was 1.24 fold enrichment (6-mer frequency, TF over GST control). For the same sequence, the binding signal (SPI1) was 1.16 fold enrichment (6-mer frequency, TF over GST control) and the binding signal (SPIB) was 1.24 fold enrichment (6-mer frequency, TF over GST control).
For GGTATA, the binding signal (FLI1) was 1.04 fold enrichment (6-mer frequency, TF over GST control), the binding signal (ELK1) was 1.16 fold enrichment (6-mer frequency, TF over GST control) and the binding signal (GABPA) was 1.02 fold enrichment (6-mer frequency, TF over GST control). The binding signal (ERG) was 1.05 fold enrichment (6-mer frequency, TF over GST control), the binding signal (ELF1) was 1.09 fold enrichment (6-mer frequency, TF over GST control) and the binding signal (EHF) was 1.11 fold enrichment (6-mer frequency, TF over GST control). The binding signal (SPI1) was 1.07 fold enrichment (6-mer frequency, TF over GST control) and the binding signal (SPIB) was 1.06 fold enrichment (6-mer frequency, TF over GST control).
For CTTGAA, the binding signal (FLI1) was 1.16 fold enrichment (6-mer frequency, TF over GST control), the binding signal (ELK1) was 1.24 fold enrichment (6-mer frequency, TF over GST control) and the binding signal (GABPA) was 1.09 fold enrichment (6-mer frequency, TF over GST control). For the same sequence, the binding signal (ERG) was 1.12 fold enrichment (6-mer frequency, TF over GST control), the binding signal (ELF1) was 1.2 fold enrichment (6-mer frequency, TF over GST control) and the binding signal (EHF) was 1.18 fold enrichment (6-mer frequency, TF over GST control). The binding signal (SPI1) was 1.13 fold enrichment (6-mer frequency, TF over GST control) and the binding signal (SPIB) was 1.17 fold enrichment (6-mer frequency, TF over GST control).
CAACGC was tested, and the binding signal (FLI1) was 1.04 fold enrichment (6-mer frequency, TF over GST control), the binding signal (ELK1) was 1.11 fold enrichment (6-mer frequency, TF over GST control) and the binding signal (GABPA) was 1.12 fold enrichment (6-mer frequency, TF over GST control). For the same sequence, the binding signal (ERG) was 1.04 fold enrichment (6-mer frequency, TF over GST control), the binding signal (ELF1) was 1.11 fold enrichment (6-mer frequency, TF over GST control) and the binding signal (EHF) was 1.01 fold enrichment (6-mer frequency, TF over GST control). The binding signal (SPI1) was 1.1 fold enrichment (6-mer frequency, TF over GST control).
TAGTCT was tested, and the binding signal (FLI1) was 1.09 fold enrichment (6-mer frequency, TF over GST control), the binding signal (ELK1) was 1.07 fold enrichment (6-mer frequency, TF over GST control) and the binding signal (GABPA) was 1.21 fold enrichment (6-mer frequency, TF over GST control). For the same sequence, the binding signal (ERG) was 1.08 fold enrichment (6-mer frequency, TF over GST control), the binding signal (ELF1) was 1.07 fold enrichment (6-mer frequency, TF over GST control) and the binding signal (EHF) was 1.05 fold enrichment (6-mer frequency, TF over GST control). The binding signal (SPI1) was 1.07 fold enrichment (6-mer frequency, TF over GST control).
With TCAATT the binding signal (FLI1) was 1.09 fold enrichment (6-mer frequency, TF over GST control), the binding signal (ELK1) was 1.06 fold enrichment (6-mer frequency, TF over GST control) and the binding signal (GABPA) was 1.19 fold enrichment (6-mer frequency, TF over GST control). For the same sequence, the binding signal (ERG) was 1.16 fold enrichment (6-mer frequency, TF over GST control), the binding signal (ELF1) was 1.16 fold enrichment (6-mer frequency, TF over GST control) and the binding signal (EHF) was 1.12 fold enrichment (6-mer frequency, TF over GST control). For the same sequence, the binding signal (SPI1) was 1.18 fold enrichment (6-mer frequency, TF over GST control) and the binding signal (SPIB) was 1.29 fold enrichment (6-mer frequency, TF over GST control).
